Among all 2,300 compounds or so, about 1,100 (48%) were called active. So high a share suggests a set chosen from earlier hits. The list shows a part of the results. Entries with a potency or affinity are not part of this list. Unmarked numbers belong to inactive results. No rule for the calls is given here.

This is an account of results in PubChem BioAssay AID2384 (Southern Research Specialized Biocontainment Screening …, 2010).

The nature of this assay: S. typhi counter-screen signal inhibition – fluorescence, 4 h, counter-screen for PhoP regulon inhibitor project, dose response (AID 2384). To be noted: S. typhi GFP reporter counter-screen; series mostly up to 150 µM; inhibition: at the top concentration.
The inhibition is the change of the read-out against control, counted positive when it falls. As to `O=C(NCc1ccccn1)c1nc(Cn2ccc([N+](=O)[O-])n2)no1`, the “inhibition” value was -7.25%. Next, `CC(C)NC(=O)Nc1ccc(Br)cc1Cl`: 2.32%. The figure for `CCC1Oc2ccc(C)cc2N(CC(=O)NCC2COc3ccccc3O2)C1=O` (stereo unspecified) is -30.8%. Regarding `CCS(=O)(=O)N1CCN(C(=O)c2ccco2)CC1`, the “inhibition” value is 4.55%. Next, `CSCCC(NC(=O)c1ccc(Br)cc1)C(=O)O` (stereo unspecified): 8.59%; `CCCCOc1ccc(OCCNC(=O)c2ccco2)cc1`: 33%.

Take `CCOc1ccc(NC(=O)c2ccc(N)cc2)cc1`: the “inhibition” value was 35%.

As to `CCCN(CCC)CC(=O)Nc1cccc2c1OCO2`, the “inhibition” value is 36.9%. With `Cc1nc2ccccn2c1/C(O)=C1\C(=O)C(=O)N(CCN2CCOCC2)C1c1cccnc1` (stereo unspecified), the “inhibition” value was -27.4%. Next, `COc1cccc(C(=O)N(CN2CCCC2=O)c2cc(C)on2)c1`: -17.4%; `CCCCCCC(=O)N(O)C1CC(=O)N(Cc2ccccc2)C1=O` (stereo unspecified): -30.3%. Next, `COc1cc(C)nc(N2CCCC(C(=O)NCC(C)C)C2)n1` (stereo unspecified): -1.6%; `CCN1C(=O)NC(c2ccccc2)C1=O` (stereo unspecified): -13.8%.

For `O=C(Cn1cnc2cc([N+](=O)[O-])ccc2c1=O)Nc1ccccc1Cl`, the “inhibition” value is -23.5%.

With `O=C(Cn1cc(/C=C\[N+](=O)[O-])c2ccccc21)Nc1ccccc1`, the “inhibition” value was -16.3%. On to `O=[N+]([O-])c1ccc(CN2CCSCC2)cc1`, for which the “inhibition” value was 0.59%.

Regarding `CCOc1ccc2ccccc2c1C(=O)N[C@@H]1C(=O)N2[C@@H]1SC(C)(C)[C@@H]2C(=O)O`, the “inhibition” value was -8.71%.

As for `O=C(CN(CCc1ccccc1)C(=O)CNS(=O)(=O)c1ccc(F)cc1)NCC1CCCO1` (stereo unspecified), the “inhibition” value was -12.6%. Next, `CCOc1cc(C2NC(=O)N(C)C(C)=C2[N+](=O)[O-])ccc1OC(C)=O` (stereo unspecified): 14.6%. For the molecule `COc1ccccc1/C=N/N1C(=O)c2cccc3cccc(c23)C1=O`, the “inhibition” value is 5.18%.

With `O=C(c1ccccc1F)N1C(=O)c2cccc3cccc1c23`, the “inhibition” value is -21.7%. Turning to `COCc1[nH]nc2c1C(c1ccc(OC)cc1)C(C#N)=C(N)O2` (stereo unspecified), the “inhibition” value is 16.7%.

Turning to `Cn1c(C(O)c2ccccc2F)nc(Cl)c1Cl` (stereo unspecified), the “inhibition” value was -1.03%. For the molecule `Cc1cc(Br)cc2cn[nH]c12`, the “inhibition” value was -15.8%. The figure for `CC(C)c1c(O)nc(SCC(=O)N2CCOCC2)[nH]c1=O` is 5.37%.

In the case of `Cc1cc(C(=O)Cn2cncn2)c(C)n1CCc1ccc(F)cc1`, the “inhibition” value was 8.14%. As for `CC(C)(C)SCCNC(=O)c1ccccc1`, the “inhibition” value was 25.1%.

As for `O=C1C2=C(Nc3ccccc3SC2c2ccco2)c2ccccc21` (stereo unspecified), the “inhibition” value was 19.7%. The figure for `Brc1ccc2nc(-c3c[nH]c4ccccc34)cn2c1` is 37.6%; for `c1csc(-n2nc3ccccc3n2)c1` it is -0.06%.

As for `O=S(=O)(Nc1ncccn1)c1ccc(NC(=S)Nc2ccccc2Cl)cc1`, the “inhibition” value is -30.6%. Next, `CCNC(=S)Nc1cc(-c2ccc(Cl)cc2)[nH]n1`: 6.86%. The figure for `Cc1ccc(CCNC(=O)c2cc(S(=O)(=O)N3CCCCC3)c[nH]2)cc1` is -18.9%; for `O=c1c2ccccc2nc(COc2ccccc2)n1/N=C/c1ccc(O)cc1O` it is 18%; for `O=C(N/N=C/c1c(Cl)nc2ccccn2c1=O)c1cccnc1` it is 18.8%.

With `COc1nnc(-c2ccc(N3CCOCC3)c(NC(=O)c3ccc(C)cc3)c2)c2ccccc12`, the “inhibition” value was 18.7%. As for `CC(C)(C)NC(=O)NC(=O)COC(=O)CCC1CCCC1`, the “inhibition” value is 2.02%.

In the case of `COc1ccc(OC)c(CCNC(=O)CS(=O)(=O)Cc2nc(-c3ccccc3C)oc2C)c1`, the “inhibition” value is -14.6%. Next, `COc1nccnc1NS(=O)(=O)c1ccc(N=Cc2c(C)[nH]n(-c3ccc(C)c(C)c3)c2=O)cc1`: -9.46%; `COc1ccc(NC(=O)c2cc(Br)c(Br)s2)cn1`: 36.2%; `COc1cc2[nH]c(=S)n(CC3CCCO3)c(=O)c2cc1OC` (stereo unspecified): -6.65%. The figure for `Cc1cc([N+](=O)[O-])nn1CC(=O)Nc1cccc2nonc12` is 22.1%; for `CN1CCN(c2ccccc2NC(=O)c2cc3c(s2)-c2ccccc2OC3)CC1` it is -9.06%; for `COc1ccc(C)cc1S(=O)(=O)N1CCCC(C(=O)NCC2CCCO2)C1` (stereo unspecified) it is 4.17%.

`Cc1cc2oc(C(=O)NCc3ccncc3)c(C)c2cc1C`: the “inhibition” value was -11%. The figure for `COc1ccc(NC(=O)COC(=O)c2ccc([N+](=O)[O-])o2)cc1Cl` is 15.3%; for `O=C(Nc1ccc(N2CCOCC2)c(Cl)c1)c1ccccc1F` it is 13.2%; for `C/C(Cn1nnc([N+](=O)[O-])n1)=N\NC(=O)c1ccccc1` it is -28.4%. Next, `O=C(Nc1ccc(Cc2ccncc2)cc1)c1cccs1`: 24.9%. Turning to `Cc1onc(C(=O)/C=C/N(C)C)c1C(=O)Nc1nccs1`, the “inhibition” value is 2.19%.

For the molecule `Cc1cc(C)c2c(=O)[nH]c(SCC(=O)N3CCCCC3)nc2n1`, the “inhibition” value was -2.83%. The figure for `COc1ccc(C2C(C(=O)N3CCC4(CC3)OCCO4)CC(=O)N2c2ccc(OC)cc2)cc1` (stereo unspecified) is -5.55%; for `COc1ccc(-c2cc(C(=O)Nc3ccc(S(=O)(=O)Nc4onc(C)c4C)cc3)c3ccccc3n2)cc1OC` it is -16.4%. Next, `CCOc1ccc(N2C(=O)CN(O)C=C3N=c4ccccc4=C32)cc1`: -4.29%. The figure for `CC(=O)c1ccc(NC(=O)CN2CCCCCC2)cc1` is 5.32%; for `COc1ccc(-c2nc3cc(NC(=O)Cc4ccc(OC)c(OC)c4)ccc3o2)cc1` it is -5.04%.
